The whole screen tested about 48,000 compounds, of which about 13,000 (27%) showed an effect of 50% or more. The list shows a part of the results.
test system: Wolbachia pipientis; assay: Anti-Wolbachia Cell-Based Screen; format: functional; design: scale not given: in the data most compounds retested in dose-response had high values; details: 5 µM

| SMILES | Percent Effect |
| --- | --- |
| Cc1ccsc1CN1CCC(c2cc(C(C)C)n[nH]2)CC1 | 15.3% |
| CC(Cn1ccnc1)NC(=O)C1(c2ccc3c(c2)OCCO3)CCCC1 (centres undefined) | 6.008% |
| CCc1cc(N2CCSCC2)n2nc(C)c(C)c2n1 | 8.974% |
| CN(CCCc1ccccc1)Cc1nc2c(cnn2C)c(=O)[nH]1 | -1.148% |
| N#Cc1cccnc1OC1CCN(C(=O)c2cc(C3CC3)on2)CC1 | -1.829% |
| CC(C)Cn1cc(NC(=O)N2CCOC(c3ccccc3)C2)cn1 (centres undefined) | 2.646% |
| O=C(COC1CCCC1)N1CCC(C(O)c2ccc(F)cc2)CC1 (centres undefined) | 6.854% |
| CN1CCCN(C(=O)NCCOc2ccc3c(c2)OCO3)CC1 | 115.1% |
| CCn1cc(CNCc2ccc(C(=O)OC)cc2)c(C)n1 | 153.8% |
| CN(CC(=O)NCCC#N)C(c1ccccc1)c1ccc(F)cc1 (centres undefined) | 2.68% |
| O=S(=O)(c1ccccc1F)N1CCCCC1c1cc[nH]n1 (centres undefined) | 126.5% |
| CC/C=C(/C)C(=O)NCc1ccc(OC)nc1 | -1.205% |
| CC1CN(CC(=O)N2CCCC2)CCN1c1ccc2nncn2n1 (centres undefined) | -2.378% |
| CN(C)CCN(Cc1ccsc1)C(=O)C1=NNC(=O)CC1 | -24.72% |
| COc1cccc(CCC2CCCN(C(=O)c3ccc(=O)n(C)n3)C2)c1 (centres undefined) | -50.16% |
| O=C(c1ccnnc1)N1CCC2(CC1)CCN(C(=O)c1cccnc1)C2 | 96.42% |
| O=C(CCOCc1ccccc1)N1CCCC1c1noc(C2CC2)n1 (centres undefined) | 14.67% |

| SMILES | Percent Effect |
| --- | --- |
| Cc1cccc(C(C(=O)NCCCc2ccncc2)N(C)C)c1 (centres undefined) | -9.46% |
| CNC(=O)c1ccc(S(=O)(=O)NCCc2ccccn2)cc1 | -1.31% |
| CC1CCN(S(=O)(=O)NCc2ccccc2Cn2cccn2)CC1 | 110.3% |
| CN(C1CCCC1)C(C)(C)C(=O)NCCNC(N)=O | -0.4481% |
| Cc1nc(C)n(CC2CN(CCCOc3ccccc3)CCO2)n1 (centres undefined) | 117% |
| Cc1ccc(NC2CCN(C(=O)CCCc3ccccn3)CC2)cc1 | 28.87% |
| CNC(=O)C1CN(c2cc(C)ncn2)CCN1Cc1ccccc1 (centres undefined) | 91.54% |
| COc1ncc(CN2CCCC2c2[nH]ncc2C(=O)N(C)C)cn1 (centres undefined) | 107.3% |
| CCOc1cc(NC(=O)N2CCC(c3nnc[nH]3)CC2)ccc1C | 11.09% |
| Cc1nc(C(C)C)sc1C(=O)N(C)Cc1cnn(C)c1 | -3.073% |
| CCN(CC)C(=O)Nc1ccc(C(=O)N(C)C)c(C)c1 | -2.57% |
| O=C(C[S+]([O-])Cc1ccc(F)cc1)N1CCc2sccc2C1 (centres undefined) | 1.066% |
| Cn1cc(CN2CCC(c3cc(CCO)[nH]n3)C2)cn1 (centres undefined) | 135.9% |
| CN(C)S(=O)(=O)c1ccc(CN2CCC(C(N)=O)CC2)o1 | -3.214% |
| CCCn1cnnc1CNC1CSCCSC1 | 10.77% |
| COCC(=O)N1CCn2c(Cn3cncn3)cnc2C1C (centres undefined) | 79.44% |
| COCCn1c(=O)n(Cc2cccc(F)c2F)c2cc(C(=O)O)ccc21 | -6.581% |

— ChEMBL document CHEMBL3988442, “University of Dundee, Small-Polar-MMV Screening Library” (2021)
